Reference: PubChem BioAssay (NCI)
The panel holds about 79,000 compounds, 15% with a hit somewhere; the sample as a whole holds those more often. Active and inactive are the calls of the source. Rule as the data show it: active = growth inhibition above about 70%; inactive = the rest.

Test: NCI Yeast Anticancer Drug Screen. Data for the mec2-1 strain (AID 157)
Details: S. cerevisiae mec2-1 strain, at 50.0 µM (retest, dose inferred, filed as 5.0), hits give high values
In short: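 Cells of the genetically defined mec2-1 yeast strain are incubated with test compound. Inhibition of growth is calculated against vehicle-treated controls.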

Compound	growth inhibition
CCOc1ccccc1/C=C1\NC(=O)N(/C=C2\C(=O)Oc3ccccc3C2=O)C1=O	96% (active)
CC(NNC(=S)N1CCCC1)c1ccc2ccccc2n1 (stereo unspecified)	96% (active)
N#Cc1c(-c2ccc(Cl)cc2)c(C#N)c(=O)n(NS(=O)(=O)c2ccccc2)c1S	78% (active)
CC(C)/C=C1\CCOC1=O	1% (inactive)
c1ccc(Nc2nnc3nc(-c4ccccc4)c(-c4ccccc4)nn23)cc1	82% (active)
O=C(NC(c1ccccc1)N1CCOCC1)c1ccccc1 (stereo unspecified)	7% (inactive)
N[C@@H]1CCCC[C@@H]1N.O=C([O-])CN(CP(=O)([O-])[O-])CP(=O)([O-])[O-].[Pt+2]	75% (active)
C/C=C\C(/C=C/C)(C(=O)OCCN(C)C)C(/C=C\C)(/C=C/C)C(=O)OCCN(C)C (stereo unspecified)	97% (active)
COc1ccc(CCNC(=S)/N=C\C(C(=O)c2ccccc2)=C(\O)c2ccccc2)cc1OC	93% (active)
Cc1ccccc1C1SCc2nc3ccccc3n21 (stereo unspecified)	-4% (inactive)
O=C(Nc1ccc(Cl)cc1)Nc1nnc(/C=C/c2ccc(Cl)c(Cl)c2)o1	-91% (inactive)
Cc1c(CCCl)c(N=[N+]=[N-])n2c(nc3ccccc32)c1C#N	45% (inactive)
O=C(OCCCC(C(=O)c1ccccc1)=P(c1ccccc1)(c1ccccc1)c1ccccc1)c1ccccc1	99% (active)
O=C(c1ccccc1)c1ccc(Cl)cc1	-5% (inactive)
O=C1C(C(O)(C(F)(F)Cl)C(F)(F)Cl)CCCC1C(O)(C(F)(F)Cl)C(F)(F)Cl (stereo unspecified)	100% (active)
CCN(CC)C(=S)N=Nc1c(O)[nH]c2ccccc12	99% (active)
